Reference: PubChem BioAssay (NCI)
Where “and” joins values, the source holds several entries; their conditions need not be identical. Equal entries are not always repeated. The panel holds about 83,000 compounds, 20% with a hit somewhere; the sample as a whole holds those more often.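 48-hour exposure, single concentration, 96-well plates; percent growth endpoint where 0 means no net growth. Active: below 10.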 Calls of active or inactive are those of the source.

What follows are compounds tested on MDA-MB-468 breast (assay: NCI-60 one-dose screen, 48 h (100 = growth as untreated, 0 = no growth, -100 = all killed)). Conditions: 10 µM unless noted.
For `S=C(Nc1ccc(OCc2nc3ccc(Cl)cc3[nH]2)cc1)NC1CCCCC1`, the growth was -30.8% (active). With `CC(C)(C)C(=O)c1c2c(c3ccc4c5ccccc5ccc4n13)C(=O)c1ccccc1C2=O` the growth was 98.7% (inactive). In the case of `COc1ccc(-c2cc(C)nc3[nH]c(=O)sc23)cc1`, the growth is reported as 76% (inactive). In the case of `O=C(Nc1nc2ccccc2s1)Nc1ccccc1Cl`, the growth is reported as 97% (inactive). For `COC(=O)c1cc(C(=O)C(C)(C)C)n2c3ccccc3c3ccccc3c12`, the growth was 88.3% (inactive). For `CC(=O)Nc1cccc(-n2c(COc3ccc(I)cc3)nc3ccccc32)c1`, the growth was 78.7% (inactive) and 111% (inactive). For `COc1ccc(N=Nc2c(N)nn3c(-c4cc5ccccc5oc4=O)ccnc23)cc1`, the growth was 24.7% (inactive). `O=C(Nc1ccc(S(=O)(=O)N2CCCCC2)cc1)C(Cl)Cl` was tested, and the growth was 118% (inactive). In the case of `CC(C)(C)OC(=O)N1C/C(=C\c2ccc(F)cc2)C(=O)/C(=C/c2ccc(F)cc2)C1`, the growth is reported as -82.3% (active). For `O=C(COc1ccc(/C=C2/C(=O)Nc3ccc(Cl)cc32)cc1)Nc1ccc(Br)cc1`, the growth was 38.4% (inactive). `O=C(Cn1c(-c2ccccc2)nc2ccccc21)N=Nc1c(O)[nH]c2ccc(Br)cc12` was tested, and the growth was -53.4% (active). With `COc1cccc(-c2ccc(/C=N/NC(=O)c3[nH]c4ccc(Br)cc4c3-c3ccccc3)s2)c1` the growth was 7.16% (active). For `O=C(c1ccc(Cl)cc1)C1[C@H](c2ccccc2Cl)[C@@H](c2ccccc2)NC12C(=O)Nc1ccc(Cl)cc12` (stereo partly drawn), the growth was -52.5% (active). In the case of `COc1ccc(-c2cc(-c3ccccc3)c(C#N)c(=O)[nH]2)cc1S(N)(=O)=O`, the growth is reported as 102% (inactive). With `CN(C)c1nc(NCCNS(=O)(=O)c2ccc(C(=O)/C=C/c3ccccc3)cc2)nc(N2CCOCC2)n1` the growth was 52.1% (inactive). In the case of `N#CC1=C(c2cccs2)Nc2c(c(-c3ccccc3)nn2-c2ccccc2)C12C(=O)Nc1ccc(Cl)cc12` (stereo not drawn), the growth is reported as -22.1% (active). In the case of `C#CCN(C)CCCOc1ccc(N(C)C(=O)c2cc(C(C)C)c(O)cc2O)cc1Cl`, the growth is reported as -30.8% (active). For `COc1ccc2c(c1)C(=O)N(C)C2C1c2c(cc3c(c2OC)OCO3)CCN1C` (stereo not drawn), the growth was 8.46% (active). In the case of `Cc1ccc(N=Nc2c(N)nn3c(-c4cc5cc(Br)ccc5oc4=O)ccnc23)cc1`, the growth is reported as 73.5% (inactive). For `O=C(CSc1nnc(-c2ccc(-c3nc4ccc(Cl)cc4[nH]3)cc2)o1)Nc1ccccc1`, the growth was 90.9% (inactive). `COc1ccc2ccccc2c1/C=C1\SC(=Nc2ccc(O)cc2)NC1=O` was tested, and the growth was -34.7% (active). In the case of `Cc1ccc(N=Nc2c(N)nn3c(-c4cc5ccccc5oc4=O)ccnc23)cc1`, the growth is reported as 14.9% (inactive). For `COc1ccc2nc(NC(=O)c3ccc(N(C)C)cc3)sc2c1`, the growth was 41.1% (inactive). For `CC1=C(C)C(=O)C(N2CCSCC2)=CC1=O`, the growth was 60.4% (inactive). In the case of `O=C(CSc1nnc(-c2ccc(-c3nc4ccccc4[nH]3)cc2)o1)Nc1ccc(Cl)cc1`, the growth is reported as 54.8% (inactive). For `CC[C@]12C=CCN3CC[C@]4(C(=C(C(=O)OC)C1)Nc1cc(OC)c([C@@H]5[C@H]6O[C@H]6[C@@]6(CC)CC(C(=O)OC)=C7Nc8cc(OC)ccc8[C@@]78CCN5[C@@H]68)cc14)[C@@H]32`, the growth was 28.9% (inactive). With `CC(=O)c1ccc2c(N)c(C(=O)Nc3ccc(C(F)(F)F)cc3)sc2n1` the growth was 10.6% (inactive). With `COc1ccc2c(c1)N=c1c-2cc2c(O)[nH]c(=S)n2c1=O` the growth was -25.9% (active). With `CN1CCN(CCS(=O)(=O)Nc2cc(-c3ccc4ncnc(Nc5ccc(F)c(Cl)c5)c4c3)cnc2Cl)CC1` the growth was -75.1% (active). For `C[C@@H](Nc1c(C#N)cnc2ccc(-c3cnc4[nH]ncc4c3)cc12)c1ccccc1`, the growth was -70.1% (active). `CN1CCc2c(sc3ncnc(N/N=C/c4cccc(Cl)c4Cl)c23)C1` was tested, and the growth was 33.2% (inactive). With `COc1ccc(C2=NN(C(=O)[C@H]3[C@@H](c4ccco4)c4sc(=O)[nH]c4S[C@@H]3C)C(c3ccc4ccccc4c3)C2)cc1` (stereo partly drawn) the growth was -14.6% (active). In the case of `N#Cc1c(-c2ccc(F)cc2)nc(SCc2ccc(F)cc2)nc1N1CCNCC1`, the growth is reported as -72% (active). In the case of `O=C(CSc1nnc(-c2ccc(-c3nc4ccccc4[nH]3)cc2)o1)Nc1ccc(Br)cc1`, the growth is reported as 67.3% (inactive). `CN(C)CCCNC(=S)Nc1ccc(/C=C/c2ccc(Cl)cc2)cc1` was tested, and the growth was -88.7% (active). With `N/C(=N\c1nc2ccccc2s1)NC(=O)Nc1ccccc1F` the growth was -12.3% (active). In the case of `CN1C(=O)/C(=C\C(=O)c2cc3ccccc3oc2=O)c2ccccc21`, the growth is reported as 28.8% (inactive). With `COc1ccc(-n2c(NC(=O)N3CCN(C)CC3)c(C#N)c3ccccc32)cc1` the growth was 38.3% (inactive).
